Source: PubChem BioAssay AID623997 (National Center for Advancing Translational Sciences (NCATS), 2012)
Records with an inconclusive call do not appear. Values without a mark were called inactive. Active and inactive are the calls of the source. No rule for the calls is given here.

Experiment: qHTS Assay for Inhibitors of Influenza NS1 Protein Function: Mammalian Cell Viability
Conditions: NS1 counter-screen; at 100 µM (top of the series)
Description: Influenza is a world-wide public health problem and emerging forms of the virus have the potential to cause a pandemic of equal or greater magnitude to the outbreaks recorded in 1918, 1957 or 1968. Vaccine development is proceeding and there also exist two classes of anti-influenza compounds. However these therapeutic modalities are neither fully effective nor widely enough available to fulfill global needs. In addition their potential usefulness against newly emergent strains is not known. Efforts are needed to develop novel agents against influenza virus, including broad-spectrum agents. Identification of small molecules that inhibit NS1 function either directly or by interfering with specific cellular pathways may be a key to increasing our defense against the virus.
We have miniaturized and optimized a cell based assay in which NS1 from influenza A is expressed in the budding yeast S. cerevisiae. NS1 is a multi-functional protein that counters the host innate immune response and facilitates viral versus cellular gene expression. Expression of NS1 causes a pronounced slow growth phenotype in yeast due to its intrinsic molecular activities. Small molecules that suppress the slow growth phenotype can be identified by a straightforward growth recovery assay using optical density (OD) as the measurement. The same yeast strain not expressing NS1 was used as positive control in the yeast growth recovery assay.
Hits resulting from this primary screen and other follow-up screens, were tested in four concentrations for this mammalian cell viability assay, using MDCK cells.
NIH Chemical Genomics Center [NCGC]
NIH Molecular Libraries Probe Centers Network [MLPCN]
Assay Submitter (PI): Daniel Engel, University of Virgina
Opaque-walled 96-well plates were seeded with […] MDCK cells per well in 100 uL medium and incubated overnight at 37 deg C. The compound was added to triplicate wells for each concentration tested and incubated for 48 h at 37 deg C. The plate was equilibrated for 30 min at room temperature and 100 uL CellTiter Glo reagent (Promega) added according to the manufacturer's protocol. The plate was shaken for 2 min and then incubated for 10 min at room temperature. Luminescence was recorded in an LMAX 384 reader (Molecular Devices) with integration time of 1 s.

| SMILES | viability |
| --- | --- |
| COc1cc(-c2c(C#N)c(N)nc3c2c(C)nn3-c2ccc(F)cc2)cc(OC)c1OC | 90.7% |
| COc1cc(-c2c(C#N)c(=O)[nH]c3c2c(C)nn3-c2ccccc2)ccc1O | 85.2% |
| COc1cc(-c2c(C#N)c(N)nc3c2c(C)nn3-c2ccc(C)c(C)c2)cc(OC)c1OC | 90.8% |
| COc1cc(-c2ccnc3c2c(C)nn3-c2cccc(F)c2)ccc1O | 122% |
| COc1ccc(-c2ccnc3c2c(C)nn3-c2ccc(F)cc2)cc1 | 114% |
| Cc1nn(-c2ccccc2)c2nc(N)c(C#N)c(-c3ccc(O)c(O)c3)c12 | 105% |
| COc1ccc(-c2c(C#N)c(N)nc3c2c(C)nn3-c2ccc(F)cc2)cc1OC | 101% |
| COc1cccc(-n2nc(C)c3c(-c4ccc(O)c(OC)c4)ccnc32)c1 | 124% |
| COc1cc(-c2c(C#N)c(N)nc3c2c(C)nn3-c2ccc(F)cc2)ccc1O | 88% |
| COc1ccc(-c2ccnc3c2c(C)nn3-c2ccc(F)cc2)cc1OC | 93.4% |
| COc1cccc(-c2ccnc3c2c(C)nn3-c2ccc(F)cc2)c1 | 4.7% (active) |
| COc1ccc(-c2c(C#N)c(N)nc3c2c(C)nn3-c2ccccc2)cc1OC | 101% |
| COc1cc(-c2ccnc3c2c(C)nn3-c2cccc(C(F)(F)F)c2)ccc1O | 114% |
| COc1cc(-c2c(C#N)c(N)nc3c2c(C)nn3-c2ccc(C)c(C)c2)ccc1O | 99.3% |
| COc1cc(-c2c3c(C)nn(-c4ccccc4)c3nc3[nH]c(=O)[nH]c(=O)c23)ccc1O | 101% |
| Cc1ccc(-n2nc(C)c3c(-c4ccc(O)c(O)c4)c(C#N)c(N)nc32)cc1 | 94.7% |
| COc1ccc(-c2c(C#N)c(N)nc3c2c(C)nn3-c2ccc(C)cc2)cc1OC | 103% |

| SMILES | viability |
| --- | --- |
| COc1ccc(-c2c3c(C)nn(-c4ccccc4)c3nc3[nH]c(=O)[nH]c(=O)c23)cc1OC | 83.5% |
| COc1ccc(-n2nc(C)c3c(-c4ccc(O)c(OC)c4)ccnc32)cc1 | 108% |
| COc1cc(-c2c(C#N)c(N)nc3c2c(C)nn3-c2ccc(C)cc2)ccc1O | 94% |
| COc1ccc(-c2c(C#N)c(N)nc3c2c(C)nn3-c2ccc(Cl)cc2)cc1OC | 103% |
| COc1cc(-c2ccnc3c2c(C)nn3-c2ccc(F)cc2)ccc1O | 65% |
| COc1cc(-c2c(C#N)c(N)nc3c2c(C)nn3-c2ccc(Cl)cc2)cc(OC)c1OC | 92.1% |
| Cc1nn(-c2ccc(Cl)cc2)c2nc(N)c(C#N)c(-c3ccc(O)c(O)c3)c12 | 68.5% |
| COc1cc(-c2c(C#N)c(=O)[nH]c3c2c(C)nn3-c2ccccc2)cc(OC)c1OC | 97.8% |
| Cc1nn(-c2ccc(F)cc2)c2nc(N)c(C#N)c(-c3ccc(O)c(O)c3)c12 | 86% |
| CCOC(=O)c1cnc2c(c(C)nn2-c2ccc(F)cc2)c1-c1ccc(O)c(OC)c1 | 54.9% |
| COc1cc(-c2c3c(C)nn(-c4ccccc4)c3nc3[nH]c(=O)[nH]c(=O)c23)cc(OC)c1O | 98.6% |
| COc1cc(-c2c(C#N)c(N)nc3c2c(C)nn3-c2ccc(C)cc2)cc(OC)c1OC | 99.9% |
| COc1cc(-c2ccnc3c2c(C)nn3-c2ccc(C(F)(F)F)cc2)ccc1O | 118% |
| COc1cc(-c2c(C#N)c(N)nc3c2c(C)nn3-c2ccccc2)ccc1O | 101% |
| Cc1nn(-c2ccccc2)c2nc3[nH]c(=O)[nH]c(=O)c3c(-c3ccc4c(c3)OCO4)c12 | 72.3% |
| COc1ccc(-c2c3c(C)nn(-c4ccccc4)c3nc3[nH]c(=O)[nH]c(=O)c23)cc1O | 102% |
